Targets with a hit are over-represented here; the source holds about 7,900 in all. About 0.6% of all pairs of compound and target were hits.
How the values were obtained:
Experiment in all cases: log2 fold change, soluble protein after heating vs DMSO (PISA); higher = thermal stabilisation; K562 cells, 10 uM, 30 min; active = over 0.2 and 3.5 SD of the protein, either way, in both replicates (recomputed)
[1] = compound: C#Cc1cccc(Nc2ncnc3cc(OCCOC)c(OCCOC)cc23)c1 [erlotinib]
Procedure, shortened: (§1)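 Aliquots of K562 cells (2×10^6 cells/mL) treated with 10 μM compound for 30 min were heated for 3 min over 48°C-58°C. After pooling and extraction in PBS with 0.5% NP-40 at 4°C, soluble protein from a 21,000xg, 90 min spin was quantified by TMTpro 16plex LC-MS/MS with channel sums equalised. Thermal stability is expressed against control samples, from duplicates, as a log2 fold change.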

[2] = compound: C/C(=N\NC(=O)C1=CC(=CC=C1)S(=O)(=O)N2CCOCC2)/C3=C(C=CC(=C3)Cl)O
Procedure, shortened: as §1

[3] = compound: C1=CC(=C(C=C1Cl)C2=NC3=NC=CN=C3C(=N2)NC4=CC=NC=C4)F
Procedure, shortened: as §1

[4] = compound: C1=CC(=CC=C1C2=NC3=C(N2)C=C(C=C3)C(=O)N)OC4=CC=C(C=C4)Cl
Procedure, shortened: as §1

[5] = compound: C1=CC2=C(C=CC(=C2)/C=C\3/C(=O)NC(=NCC4=CC=CS4)S3)N=C1
Procedure, shortened: as §1

[6] = compound: C1=CC2=NC=CN=C2C=C1/C=C/3\C(=O)NC(=O)S3
Procedure, shortened: as §1

[7] = compound: C1=CC=C(C=C1)C2=NC(=C(N2)C3=CC=NC=C3)C4=CC(=C(C=C4)Cl)O
Procedure, shortened: as §1

[8] = compound: C1=CC=C2C(=C1)C3=NNC4=CC=CC(=C43)C2=O
Procedure, shortened: as §1

[9] = compound: C1CCN(C1)C(=O)NC2=CC=CC(=C2)NC3=NC=C(C(=N3)NCCC4=CN=CN4)Br
Procedure, shortened: as §1

[10] = compound: C1CN(CCC1(CC2=CC=C(C=C2)Cl)N)C3=NC=NC4=C3C=CN4
Procedure, shortened: as §1

Measured: log2 fold change

ATAD3A isoform 2 (UniProt Q9NVI7)
inactive: [1] -0.036 | [2] 0.02 | [3] -0.045 | [4] 0.006 | [5] -0.038 | [6] -0.013 | [7] -0.04 | [8] 0.017 | [9] 0.037 | [10] -0.101

ATP13A3 (UniProt Q9H7F0)
Chain of UniProt Q9H7F0 (Q9H7F0 whole entry, looked up): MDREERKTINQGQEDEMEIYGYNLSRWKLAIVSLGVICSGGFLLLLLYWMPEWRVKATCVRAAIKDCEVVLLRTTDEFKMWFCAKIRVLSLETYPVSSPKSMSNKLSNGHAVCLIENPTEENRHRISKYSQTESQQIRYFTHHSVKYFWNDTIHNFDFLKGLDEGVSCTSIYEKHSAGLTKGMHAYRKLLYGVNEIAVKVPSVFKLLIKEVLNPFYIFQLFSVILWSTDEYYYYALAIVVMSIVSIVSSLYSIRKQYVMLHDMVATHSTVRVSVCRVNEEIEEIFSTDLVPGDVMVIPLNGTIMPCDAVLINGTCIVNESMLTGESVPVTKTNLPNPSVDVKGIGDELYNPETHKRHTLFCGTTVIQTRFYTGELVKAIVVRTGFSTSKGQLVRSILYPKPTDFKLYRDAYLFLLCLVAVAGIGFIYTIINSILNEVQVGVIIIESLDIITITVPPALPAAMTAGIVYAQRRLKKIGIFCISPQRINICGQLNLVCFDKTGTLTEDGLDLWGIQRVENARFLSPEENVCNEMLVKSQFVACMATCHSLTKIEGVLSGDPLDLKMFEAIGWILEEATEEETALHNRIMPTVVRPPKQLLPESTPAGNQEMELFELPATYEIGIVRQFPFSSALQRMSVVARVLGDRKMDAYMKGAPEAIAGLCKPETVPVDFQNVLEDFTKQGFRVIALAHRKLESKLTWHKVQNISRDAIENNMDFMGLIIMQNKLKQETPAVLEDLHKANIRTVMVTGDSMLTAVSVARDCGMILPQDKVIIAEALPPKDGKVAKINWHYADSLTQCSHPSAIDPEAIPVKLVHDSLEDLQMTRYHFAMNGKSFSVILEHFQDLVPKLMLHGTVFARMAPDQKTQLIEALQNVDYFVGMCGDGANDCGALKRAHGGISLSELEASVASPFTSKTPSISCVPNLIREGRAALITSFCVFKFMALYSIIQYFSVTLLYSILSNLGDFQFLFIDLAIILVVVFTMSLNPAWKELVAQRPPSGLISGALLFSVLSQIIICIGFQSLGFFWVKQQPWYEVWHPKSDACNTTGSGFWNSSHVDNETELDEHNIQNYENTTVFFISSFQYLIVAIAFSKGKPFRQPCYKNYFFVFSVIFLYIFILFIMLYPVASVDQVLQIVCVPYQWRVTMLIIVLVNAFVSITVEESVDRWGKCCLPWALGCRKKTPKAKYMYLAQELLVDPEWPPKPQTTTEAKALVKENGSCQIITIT
inactive: [1] 0.043 | [2] -0.046 | [3] 0.05 | [4] 0.018 | [5] 0.016 | [6] 0.038 | [7] -0.006 | [8] -0.028 | [9] 0.017 | [10] 0.049

ATG4B isoform 2 (UniProt Q9Y4P1)
Chain of UniProt Q9Y4P1 (Q9Y4P1 whole entry, looked up): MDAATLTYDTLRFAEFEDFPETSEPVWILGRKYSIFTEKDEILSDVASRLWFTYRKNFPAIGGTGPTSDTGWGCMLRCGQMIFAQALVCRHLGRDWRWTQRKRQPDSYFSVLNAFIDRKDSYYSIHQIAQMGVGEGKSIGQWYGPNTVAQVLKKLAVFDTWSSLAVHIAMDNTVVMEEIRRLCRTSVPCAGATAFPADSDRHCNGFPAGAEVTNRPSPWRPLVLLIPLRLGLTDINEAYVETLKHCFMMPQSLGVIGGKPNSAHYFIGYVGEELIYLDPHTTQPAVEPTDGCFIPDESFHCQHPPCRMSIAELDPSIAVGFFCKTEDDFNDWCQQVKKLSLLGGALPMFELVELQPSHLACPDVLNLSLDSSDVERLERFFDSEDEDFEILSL
inactive: [1] -0.008 | [2] 0.078 | [3] 0.017 | [4] 0.178 | [5] 0.118 | [6] 0.089 | [7] 0.143 | [8] -0.046 | [9] -0.087 | [10] -0.033

ADAM15 (UniProt Q13444)
inactive: [1] 0.314 | [2] 0.154 | [3] 0.03 | [4] -0.223 | [5] 0.035 | [6] 0.068 | [7] 0.043 | [8] 0.08 | [9] -0.042 | [10] 0.013

ARFGAP2 (UniProt Q8N6H7)
Chain of UniProt Q8N6H7 (Q8N6H7 whole entry, looked up): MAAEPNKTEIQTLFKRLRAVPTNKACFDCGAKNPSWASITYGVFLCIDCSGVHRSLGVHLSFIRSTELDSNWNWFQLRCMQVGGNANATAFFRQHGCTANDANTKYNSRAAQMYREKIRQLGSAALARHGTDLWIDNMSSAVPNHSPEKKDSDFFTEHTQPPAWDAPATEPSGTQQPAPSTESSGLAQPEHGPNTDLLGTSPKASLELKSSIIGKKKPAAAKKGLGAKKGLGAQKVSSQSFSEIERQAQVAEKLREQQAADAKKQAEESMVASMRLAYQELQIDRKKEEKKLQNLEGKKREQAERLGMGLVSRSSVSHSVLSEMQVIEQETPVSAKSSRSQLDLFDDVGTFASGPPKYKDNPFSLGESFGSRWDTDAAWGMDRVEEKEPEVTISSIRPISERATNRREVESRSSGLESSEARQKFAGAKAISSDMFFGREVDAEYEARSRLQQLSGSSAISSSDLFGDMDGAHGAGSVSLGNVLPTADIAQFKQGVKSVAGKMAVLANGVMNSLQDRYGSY
inactive: [1] 0.017 | [2] 0.034 | [3] 0.019 | [4] -0.016 | [5] 0.06 | [6] 0 | [7] -0.01 | [8] -0.007 | [9] -0.053 | [10] -0.009

AP2B1 isoform 2 (UniProt P63010)
active: [9] -0.225
inactive: [1] -0.021 | [2] 0.017 | [3] -0.01 | [4] 0.003 | [5] 0.004 | [6] -0.009 | [7] -0.004 | [8] -0.158 | [10] -0.003

ARMC8 (UniProt Q8IUR7)
inactive: [1] -0.079 | [2] -0.029 | [3] -0.029 | [4] 0.027 | [5] -0.047 | [6] 0.013 | [7] 0.051 | [8] -0.005 | [9] -0.002 | [10] -0.027

AMD1 (UniProt P17707)
inactive: [1] 0.078 | [2] -0.004 | [3] 0.039 | [4] 0.094 | [5] 0.091 | [6] -0.002 | [7] 0.127 | [8] 0.035 | [9] -0.224 | [10] 0.025

ATAD3B (UniProt Q5T9A4)
inactive: [1] -0.027 | [2] -0.018 | [3] -0.128 | [4] -0.006 | [5] -0.005 | [6] -0.002 | [7] -0.06 | [8] 0.066 | [9] 0.01 | [10] -0.091

ACTBL2 (UniProt Q562R1)
inactive: [1] -0.247 | [2] -0.805 | [3] 0.093 | [4] 0.025 | [5] -0.419 | [6] -0.215 | [7] 0.047 | [8] 0.147

BAD (UniProt Q92934)
Chain of UniProt Q92934 (Q92934 whole entry, looked up): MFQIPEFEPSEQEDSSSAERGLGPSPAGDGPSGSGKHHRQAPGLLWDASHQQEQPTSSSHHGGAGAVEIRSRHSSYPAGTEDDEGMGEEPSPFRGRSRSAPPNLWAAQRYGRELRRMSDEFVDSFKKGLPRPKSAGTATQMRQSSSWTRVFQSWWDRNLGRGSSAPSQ
inactive: [1] 0.049 | [2] 0.079 | [3] 0.022 | [4] 0.124 | [5] 0.083 | [6] 0.023 | [7] 0.01 | [8] 0.025

ACP2 (UniProt P11117)
Chain of UniProt P11117 (P11117 whole entry, looked up): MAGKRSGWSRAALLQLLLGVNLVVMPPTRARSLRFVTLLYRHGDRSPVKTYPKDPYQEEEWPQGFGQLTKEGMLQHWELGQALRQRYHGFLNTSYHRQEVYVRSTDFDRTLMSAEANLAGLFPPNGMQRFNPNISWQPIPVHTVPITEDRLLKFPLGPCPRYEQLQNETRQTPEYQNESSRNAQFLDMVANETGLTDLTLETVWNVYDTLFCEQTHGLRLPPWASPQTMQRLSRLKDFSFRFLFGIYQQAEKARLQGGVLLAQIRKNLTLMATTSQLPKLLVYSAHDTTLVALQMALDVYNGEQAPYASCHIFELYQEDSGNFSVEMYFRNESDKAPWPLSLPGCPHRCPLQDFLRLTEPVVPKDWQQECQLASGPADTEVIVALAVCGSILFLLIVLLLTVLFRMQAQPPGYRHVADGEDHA
inactive: [1] 0.031 | [2] 0.004 | [3] 0.061 | [4] 0.019 | [5] 0.019 | [6] -0.01 | [7] 0.022 | [8] -0.022 | [9] -0.003 | [10] 0.045

ACAP2 (UniProt Q15057)
inactive: [1] -0.002 | [2] 0.054 | [3] 0.062 | [4] -0.05 | [5] 0.056 | [6] 0.037 | [7] -0.032 | [8] -0.012 | [9] -0.042 | [10] -0.013

ALDH18A1 (UniProt P54886)
inactive: [1] 0.016 | [2] 0.092 | [3] 0.089 | [4] -0.084 | [5] -0.007 | [6] -0.204 | [7] -0.093 | [8] -0.091 | [9] -0.015 | [10] -0.057

AKR1C2 (UniProt P52895)
Chain of UniProt P52895 (P52895 whole entry, looked up): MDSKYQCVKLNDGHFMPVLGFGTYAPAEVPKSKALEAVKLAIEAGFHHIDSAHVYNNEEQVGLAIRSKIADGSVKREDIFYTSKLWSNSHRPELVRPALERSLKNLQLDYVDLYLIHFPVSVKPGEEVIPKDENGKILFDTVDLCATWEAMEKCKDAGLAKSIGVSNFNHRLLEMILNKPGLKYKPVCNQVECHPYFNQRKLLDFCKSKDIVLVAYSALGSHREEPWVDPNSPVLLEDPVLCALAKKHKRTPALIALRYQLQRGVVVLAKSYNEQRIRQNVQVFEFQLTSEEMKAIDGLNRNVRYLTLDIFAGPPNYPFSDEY
inactive: [1] 0.07 | [2] 0.014 | [3] -0.101 | [4] -0.092 | [5] 0.001 | [6] 0.085 | [7] 0.292 | [8] -0.038 | [9] 0.044 | [10] -0.028

ACP1 isoform 2 (UniProt P24666)
Chain of UniProt P24666 (P24666 whole entry, looked up): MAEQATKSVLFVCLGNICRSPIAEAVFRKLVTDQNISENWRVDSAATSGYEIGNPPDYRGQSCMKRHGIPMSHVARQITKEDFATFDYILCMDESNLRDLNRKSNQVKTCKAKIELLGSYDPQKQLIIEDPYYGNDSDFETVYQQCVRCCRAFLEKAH
inactive: [1] 0.072 | [2] 0.011 | [3] 0.038 | [4] 0.024 | [5] 0.029 | [6] -0.008 | [7] -0.018 | [8] 0 | [9] 0.004 | [10] -0.039

ARMC10 (UniProt Q8N2F6)
inactive: [1] -0.021 | [2] 0.044 | [3] -0.092 | [4] -0.066 | [5] 0.005 | [6] 0.006 | [7] -0.034 | [8] 0.016 | [9] 0.003 | [10] -0.023

AFDN isoform 1 (UniProt P55196)
inactive: [1] -0.008 | [2] 0.072 | [3] 0.002 | [4] -0.003 | [5] -0.136 | [6] -0.018 | [7] -0.082 | [8] -0.005

AK6 (UniProt Q9Y3D8)
inactive: [1] 0.105 | [2] 0.108 | [3] 0.007 | [4] -0.157 | [5] 0.194 | [6] 0.025 | [7] 0.046 | [8] -0.027 | [9] -0.041 | [10] -0.085

ADD3 (UniProt Q9UEY8)
Chain of UniProt Q9UEY8 (Q9UEY8 whole entry, looked up): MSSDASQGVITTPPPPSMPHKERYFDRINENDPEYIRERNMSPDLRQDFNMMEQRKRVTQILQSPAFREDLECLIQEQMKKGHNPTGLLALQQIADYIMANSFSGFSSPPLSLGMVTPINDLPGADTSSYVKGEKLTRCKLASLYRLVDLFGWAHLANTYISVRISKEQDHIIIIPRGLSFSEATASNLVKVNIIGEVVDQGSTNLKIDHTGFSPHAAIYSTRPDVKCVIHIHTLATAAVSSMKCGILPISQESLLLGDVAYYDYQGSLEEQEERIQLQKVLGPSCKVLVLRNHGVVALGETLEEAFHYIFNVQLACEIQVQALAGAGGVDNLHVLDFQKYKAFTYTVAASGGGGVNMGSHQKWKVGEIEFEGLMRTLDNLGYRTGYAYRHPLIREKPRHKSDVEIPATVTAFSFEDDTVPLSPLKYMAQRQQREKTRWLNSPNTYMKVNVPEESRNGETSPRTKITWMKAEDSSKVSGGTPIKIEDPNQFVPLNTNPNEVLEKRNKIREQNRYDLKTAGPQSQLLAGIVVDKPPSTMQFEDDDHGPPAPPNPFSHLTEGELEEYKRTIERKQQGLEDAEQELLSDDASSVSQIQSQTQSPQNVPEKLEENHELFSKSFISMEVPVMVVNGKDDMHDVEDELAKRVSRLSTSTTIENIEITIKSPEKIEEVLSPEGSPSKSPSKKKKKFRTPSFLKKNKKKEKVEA
inactive: [1] 0.018 | [2] 0 | [3] -0.008 | [4] 0.025 | [5] 0.02 | [6] 0.013 | [7] -0.025 | [8] -0.024 | [9] -0.015 | [10] 0.031

ATOX1 (UniProt O00244)
inactive: [1] -0.033 | [2] 0.307 | [3] 0.141 | [4] 0.068 | [5] -0.089 | [6] 0.074 | [7] 0.242 | [8] 0.112 | [9] -0.061 | [10] 0.024

ARF4 (UniProt P18085)
inactive: [1] -0.029 | [2] 0.033 | [3] 0.093 | [4] -0.007 | [5] 0.006 | [6] -0.016 | [7] 0.093 | [8] 0.039 | [9] -0.015 | [10] -0.021

ACSL4 (UniProt O60488)
active: [4] 0.727 | [8] 0.357
inactive: [1] 0.16 | [2] 0.02 | [3] -0.021 | [5] 0.13 | [6] 0.024 | [7] 0.226 | [9] -0.058 | [10] -0.002

ASB6 (UniProt Q9NWX5)
inactive: [1] -0.024 | [3] -0.263 | [4] -0.067 | [5] 0.184 | [6] -0.084 | [7] 0.101 | [8] -0.032
active: [2] -0.603

ACSF3 (UniProt Q4G176)
Chain of UniProt Q4G176 (Q4G176 whole entry, looked up): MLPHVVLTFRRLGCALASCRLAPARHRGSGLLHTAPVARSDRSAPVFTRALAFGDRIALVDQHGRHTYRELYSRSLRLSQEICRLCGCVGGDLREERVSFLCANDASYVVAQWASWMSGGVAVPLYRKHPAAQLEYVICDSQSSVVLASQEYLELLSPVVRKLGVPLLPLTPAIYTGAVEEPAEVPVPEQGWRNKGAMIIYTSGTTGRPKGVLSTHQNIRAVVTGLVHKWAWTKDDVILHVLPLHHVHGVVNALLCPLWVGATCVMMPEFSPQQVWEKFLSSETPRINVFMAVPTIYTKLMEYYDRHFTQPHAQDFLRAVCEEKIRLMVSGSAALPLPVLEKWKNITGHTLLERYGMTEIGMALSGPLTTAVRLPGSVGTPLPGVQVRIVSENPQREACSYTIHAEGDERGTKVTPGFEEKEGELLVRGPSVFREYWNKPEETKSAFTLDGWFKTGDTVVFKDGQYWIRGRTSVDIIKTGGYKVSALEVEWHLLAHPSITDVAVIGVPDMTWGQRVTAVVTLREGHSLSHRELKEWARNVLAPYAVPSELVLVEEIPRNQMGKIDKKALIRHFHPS
inactive: [1] 0.07 | [2] -0.066 | [3] 0.057 | [4] -0.155 | [5] -0.104 | [6] 0.04 | [7] 0.028 | [8] 0.022 | [9] -0.001 | [10] -0.038

BECN1 (UniProt Q14457)
inactive: [1] -0.007 | [2] -0.035 | [3] 0.043 | [4] -0.042 | [5] -0.001 | [6] 0.085 | [7] -0.043 | [8] 0.008 | [9] 0.002 | [10] -0.042

APOBEC3G (UniProt Q9HC16)
inactive: [1] -0.087 | [2] 0.027 | [3] -0.124 | [4] 0.047 | [5] -0.005 | [6] 0.056 | [7] -0.056 | [8] 0.109 | [9] 0.181 | [10] -0.362

ALDH9A1 isoform 3 (UniProt P49189)
Chain of UniProt P49189 (P49189 whole entry, looked up): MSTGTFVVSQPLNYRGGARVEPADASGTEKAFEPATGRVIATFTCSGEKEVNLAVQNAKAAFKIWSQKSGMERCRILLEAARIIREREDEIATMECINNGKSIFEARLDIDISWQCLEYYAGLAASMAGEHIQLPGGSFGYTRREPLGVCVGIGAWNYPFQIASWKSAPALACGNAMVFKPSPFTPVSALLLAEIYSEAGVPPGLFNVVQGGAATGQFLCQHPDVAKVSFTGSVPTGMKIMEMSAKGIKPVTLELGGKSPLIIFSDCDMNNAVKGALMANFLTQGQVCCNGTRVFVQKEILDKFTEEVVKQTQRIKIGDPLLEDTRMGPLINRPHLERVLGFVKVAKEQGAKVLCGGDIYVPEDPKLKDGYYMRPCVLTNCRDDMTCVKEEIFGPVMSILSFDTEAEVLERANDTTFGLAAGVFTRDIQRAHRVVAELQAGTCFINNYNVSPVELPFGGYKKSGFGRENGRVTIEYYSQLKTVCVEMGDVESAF
inactive: [1] -0.025 | [2] 0.016 | [3] 0.043 | [4] 0.027 | [5] -0.004 | [6] 0.003 | [7] 0.037 | [8] -0.007 | [9] -0.018 | [10] 0.051

Reference: the supplement of paper PMC10849652
